According to PubChem BioAssay (Tox21):
Records with an inconclusive call do not appear. Values without a mark were called inactive. Calls of active or inactive are those of the source. Calls follow the shape of the dose curve; as a rule, active = well fitted cell-killing curve with a large enough effect in the repeat runs; inconclusive = weak or mixed curves, or effect the other way; inactive = flat fitted curve, though single readings scatter.

test: cAMP Responsive Elements (CRE) small molecule antagonists, cell-based qHTS assay: qHTS cell viability counter screen (AID 2060913); conditions: CRE-bla HEK293T viability, CellTiter-Glo luminescence, 5 h; series mostly up to 92.4 µM; viability change, negative = cytotoxic: at the top concentration; also: nearly all actives have a fitted effect of over 40% in size
Summary of the method: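 Steps: cells plated and held 18 hrs at 37 C/5% CO2; compounds and NKH477 (0.25 uM final) added; 3 hrs incubation; reporter substrate read; CellTiter-Glo added to measure cytotoxicity by luminescence.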
% is scaled to controls: 0 for no effect and ±100 for the full control effect.

Row | Structure (SMILES) | viability change, negative = cytotoxic | Potency
1 | O=C(c1ccccc1)C1(O)CCCCC1 | 1.28% | 
2 | CNC1(C)C2CCC(C2)C1(C)C (stereo not given) | -0.314% [at 42.5 µM] | 
3 | C#CC(C)(O)CC(C)C (stereo not given) | -17.2% | 
4 | CC(=N\O)/C(C)=N/O | -4.62% | 
5 | NS(=O)(=O)c1cc2c(cc1Cl)NC(CSCc1ccccc1)=NS2(=O)=O | -0.245% [at 42.5 µM] | 
6 | CN(C)C(=O)COC(=O)Cc1ccc(OC(=O)c2ccc(N=C(N)N)cc2)cc1 | 0% [at 42.5 µM] | 
7 | C[n+]1c2cc(N)ccc2cc2ccc(N)cc21 (tested in a mixture with another compound) | 11.3% [at 42.5 µM] | 
8 | C=CCCCCCCCCO | 8.78% | 
9 | CC(C)OC(=O)CCCCC(=O)OC(C)C | 10.4% | 
10 | N#CC1(O)CCCCC1 | -5.58% | 
11 | CCN(CC)CCNC(C(=O)OCCC(C)C)c1ccccc1 (stereo not given) | -0.48% [at 42.5 µM] | 
12 | c1ccc(Cc2ccccc2)cc1 | 2.2% | 
13 | C=CC(=O)OCCCC |  | inactive
14 | CCN[C@H]1C[C@H](C)S(=O)(=O)c2sc(S(N)(=O)=O)cc21 | -0.268% [at 42.5 µM] | 
15 | Nc1nccs1 | 1.67% | 
16 | CC(C)(C)C(=O)CC(=O)C(C)(C)C | 23.5% | 
17 | C=C(C)[C@@H]1CC=C(C)C(=O)C1 | 0.0847% | 
18 | COC(C)=O | 15.2% | 
19 | CC(C)OC(=O)COc1ccc(Cl)cc1Cl | -0.147% | 
20 | CCCCCc1ccc(O)cc1 | -12.5% | 

Row | Structure (SMILES) | viability change, negative = cytotoxic | Potency
21 | Nc1ccc(O)c(C(=O)O)c1 |  | inactive
22 | CCCCCc1ccc(Cl)cc1 | -1.06% | 
23 | CCCCCCc1ccc(N)cc1 | -7.19% | 
24 | c1cnc2c(n1)CCCC2 | -0.21% | 
25 | Nc1ccc2cc(S(=O)(=O)O)ccc2c1 | -1.7% | 
26 | Cc1cc(O)ccc1N | 11.5% | 
27 | O=C1CCCN1C1CCCCC1 | -2.72% | 
28 | c1ccc(CCc2ccccc2)cc1 | 2.16% | 
29 | CC(C)C1OCCN1CCOC(=O)NCCCCCCNC(=O)OCCN1CCOC1C(C)C (stereo not given) | 5.56% | 
30 | O=C(COCCOCCOCC(=O)Nc1c(I)cc(I)c(C(=O)O)c1I)Nc1c(I)cc(I)c(C(=O)O)c1I | 2.07% [at 42.5 µM] | 
31 | Cc1cccc(C(=O)O)c1 |  | inactive
32 | CC(=O)CC/C=C(\C)CCC=C(C)C |  | inactive
33 | O=C1c2cccc(O)c2C(=O)c2c(O)cccc21 |  | inactive
34 | CCCCCCCCCCCCCCCC/C=C/C1CC(=O)OC1=O (stereo not given) | 5.95% [at 42.5 µM] | 
35 | N#Cc1cc(NC(=O)C(=O)O)c(Cl)c(NC(=O)C(=O)O)c1 | -3.05% [at 42.5 µM] | 
36 | O=[N+]([O-])c1cc([N+](=O)[O-])c2ccc(S(=O)(=O)O)cc2c1O | -5.4% | 
37 | O=C(c1ccccc1)C(O)c1ccccc1 (stereo not given) |  | inactive
38 | CCC(=O)OCc1ccccc1 | 2.56% | 
39 | C=C(C)C(=O)Nc1ccc(Cl)c(Cl)c1 |  | inactive
40 | COC(=O)c1ccc([N+](=O)[O-])cc1 | -0.803% | 
